# Data as given in PubChem BioAssay (NCATS).
# Results filed as inconclusive are left out. Entries that show only a call come without a potency. Calls of active or inactive are those of the source. Calls come from the whole dose curve.
# Legend:
# [1] = Cytotoxicity counterscreen for inhibitors of SARS-CoV-2 cell entry (AID 1645845); note: nearly all actives have a fitted effect of over 50% in size
# Summary of the method: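 HEK293-ACE2 cells (Expi293F stably expressing human ACE2) seeded overnight, then compound for 1 h plus 48 h at 37C. Viability as ATP content by luminescence; normalized to wells with cells and media-only wells.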
# [2] = Primary qHTS to identify inhibitors of SARS-CoV-2 cell entry (AID 1645846); details: activity change, negative = inhibition: at 57.1 µM (top of the series) unless noted; note: nearly all actives have a fitted effect of over 45% in size; note: potency is the fitted concentration of half-maximal effect
# Summary of the method: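 Using luciferase-reporting pseudoviruses carrying Wuhan-Hu-1 spike, the screen tracks entry into stably ACE2-expressing cells over 48 hr. Activity is expressed relative to spike particles versus particles lacking any fusion protein.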
structure (smiles),measurement,setting,value
O=c1c(-c2ccc(O)cc2)coc2cc(O)cc(O)c12,Potency,[1],inactive
same,"activity change, negative = inhibition",[2],-23.9% [at 114 µM]
C[C@](N)(Cc1ccc(O)cc1)C(=O)O,outcome,[1],inactive [at 5.25 µM]
same,outcome,[2],inactive [at 5.25 µM]
CC(=O)Nc1ccc(S(=O)(=O)Nc2cc(C)on2)cc1,Potency,[1],inactive
same,Potency,[2],inactive
CCC[C@@H]1C[C@@H](C(=O)N[C@@H]([C@H]2O[C@H](SC)[C@H](O)[C@@H](O)[C@H]2O)[C@@H](C)O)N(C)C1,Potency,[1],inactive
same,Potency,[2],inactive
CCCOC(=O)c1ccccc1,Potency,[1],inactive
same,Potency,[2],inactive
NS(=O)(=O)c1cc(C(=O)NN2C[C@H]3[C@H]4CCC(C4)[C@H]3C2)ccc1Cl,Potency,[1],inactive
same,"activity change, negative = inhibition",[2],-24.3%
CC(C)(Oc1ccc(C2CC2(Cl)Cl)cc1)C(=O)O (stereo not given),Potency,[1],inactive
same,Potency,[2],inactive
O=c1cc[nH]c(=O)[nH]1,Potency,[1],inactive
same,"activity change, negative = inhibition",[2],-14.8%
O=C(O)C[C@H](O)C[C@H](O)/C=C/c1c(C2CC2)nc2ccccc2c1-c1ccc(F)cc1,Potency,[1],inactive
same,"activity change, negative = inhibition",[2],-3.35%
Cc1cc2c(cc1S(N)(=O)=O)S(=O)(=O)CCC2,Potency,[1],inactive
same,Potency,[2],inactive
O=C(CCBr)N1CCN(C(=O)CCBr)CC1,Potency,[1],inactive
same,Potency,[2],inactive
CC(C)=CCC/C(C)=C/CO,Potency,[1],inactive
same,"activity change, negative = inhibition",[2],2.42%
CC[N+](CC)(CCNC(=O)C(=O)NCC[N+](CC)(CC)Cc1ccccc1Cl)Cc1ccccc1Cl,Potency,[1],inactive
same,Potency,[2],inactive
CN1CCN(C(c2ccccc2)c2ccc(Cl)cc2)CC1 (stereo not given),Potency,[1],inactive
same,Potency,[2],10 µM (active)
CN1[C@@H]2CC(OC(=O)[C@H](CO)c3ccccc3)C[C@H]1[C@@H]1O[C@@H]12 (stereo not given in full),Potency,[1],inactive
same,Potency,[2],inactive
